Assay results as given in PubChem BioAssay (EPA / NIEHS).
Calls of active or inactive are those of the source. Rule for the calls: active = hit-call score of the fitted dose curve at least 0.9, where 1 is the maximum; inactive = score below 0.9.

Experiments:
[1] = read-out: Vascular endothelial growth factor receptor 2 (Homo sapiens) (UniProt P35968); test: BSK_4H_VEGFRII: BioMAP Diversity Plus: 4H Assay for Vascular endothelial growth factor receptor 2 (VEGFR2) Biomarker Activity (AID 2283031); conditions: primary human endothelial cells (HUVEC); actives raise or lower the signal
In short: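 VEGFRII levels on human vascular endothelial primary cells were determined by ELISA at 24 hours post-dosing, with gain- or loss-of-signal fitted against DMSO controls.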

[2] = read-out: Human Leukocyte Antigen - DR isotype (HLADR), HLA-DRA (gene 3122); test: BSK_BE3C_HLADR: BioMAP Diversity Plus: BE3C Assay for Human Leukocyte Antigen - DR isotype (HLADR) Biomarker Activity (AID 2283032); conditions: primary human bronchial epithelial cells; actives raise or lower the signal
In short: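 BioMAP BE3C format: human bronchial epithelium, 24 h compound treatment, ELISA detection of HLA-DR, with bidirectional analysis relative to DMSO.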

[3] = read-out: Vascular cell adhesion molecule 1 (VCAM1), VCAM1 (gene 7412); test: BSK_4H_VCAM1: BioMAP Diversity Plus: 4H Assay for Vascular cell adhesion molecule 1 (VCAM1) Biomarker Activity (AID 2283033); conditions: primary human endothelial cells (HUVEC); actives raise or lower the signal
In short: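 In this human endothelial (HUVEC) system, biomarker ELISA was run 24 h after compound addition, and total protein in parallel wells was assessed by SRB at 560 nm; DMSO served as negative control.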

[4] = read-out: Interferon-gamma inducible Protein 10 (IP10), CXCL10 (gene 3627); test: BSK_BE3C_IP10: BioMAP Diversity Plus: BE3C Assay for Interferon-gamma inducible Protein 10 (IP10) Biomarker Activity (AID 2283034); conditions: primary human bronchial epithelial cells; actives raise or lower the signal
In short: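 BE3C cells (human bronchial epithelial, primary); 24 h exposure; ELISA for IP-10; DMSO-referenced bidirectional fit.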

[5] = read-out: Monokine induced gamma interferon (MIG), CXCL9 (gene 4283); test: BSK_BE3C_MIG: BioMAP Diversity Plus: BE3C Assay for Monokine induced gamma interferon (MIG) Biomarker Activity (AID 2283035); conditions: primary human bronchial epithelial cells; actives raise or lower the signal
In short: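 hu bronchial epithelial 1° cells, 24 h cpd; MIG by ELISA; bidirectional fit, DMSO = baseline.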

[6] = read-out: Transforming growth factor beta 1 (TGFb1), TGFB1 (gene 7040); test: BSK_BE3C_TGFb1: BioMAP Diversity Plus: BE3C Assay for Transforming growth factor beta 1 (TGFb1) Biomarker Activity (AID 2283036); conditions: primary human bronchial epithelial cells; actives raise or lower the signal
In short: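 TGF-b1 measured via ELISA, 24 h after chemical dosing of human bronchial epithelial cells (BE3C). Overt cytotoxicity assessed in parallel by SRB (0.1%, TCA-fixed, 560 nm); analysis bidirectional relative to DMSO.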

[7] = read-out: Plasminogen activator inhibitor-1 (PAI1), SERPINE1 (gene 5054); test: BSK_BE3C_PAI1: BioMAP Diversity Plus: BE3C Assay for Plasminogen activator inhibitor-1 (PAI1) Biomarker Activity (AID 2283037); conditions: primary human bronchial epithelial cells; actives raise or lower the signal
In short: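 In this multiplexed primary-cell system, bronchial epithelial cells receive test chemical and are sampled at 24 h. PAI-1 is read by ELISA, with DMSO serving as negative control for bidirectional fitting.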

[8] = read-out: urokinase plasminogen activator (uPA), PLAU (gene 5328); test: BSK_BE3C_uPA: BioMAP Diversity Plus: BE3C Assay for urokinase plasminogen activator (uPA) Biomarker Activity (AID 2283038); conditions: primary human bronchial epithelial cells; actives raise or lower the signal
In short: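 Measured by ELISA: uPA from human primary bronchial epithelial cells 24 h after chemical treatment. Values derive from bidirectional curve fitting with DMSO serving as negative control. Total protein by SRB staining in parallel wells flagged overt cytotoxicity.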

[9] = read-out: Urokinase-type plasminogen activator receptor (uPAR), PLAUR (gene 5329); test: BSK_BE3C_uPAR: BioMAP Diversity Plus: BE3C Assay for Urokinase-type plasminogen activator receptor (uPAR) Biomarker Activity (AID 2283039); conditions: primary human bronchial epithelial cells; actives raise or lower the signal
In short: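 Chemically treated human bronchial epithelial cells (lung primary) are assayed for uPAR by ELISA after 24 h, with data fitted in both directions using DMSO as negative control.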

[10] = read-out: Interleukin-6 (IL6), IL6 (gene 3569); test: BSK_CASM3C_IL6: BioMAP Diversity Plus: CASM3C Assay for Interleukin-6 (IL6) Biomarker Activity for (AID 2283040); conditions: primary human coronary artery smooth muscle cells; actives raise or lower the signal
[11] = read-out: Tissue plasminogen activator (tPA), PLAT (gene 5327); test: BSK_BE3C_tPA: BioMAP Diversity Plus: BE3C Assay for Tissue plasminogen activator (tPA) Biomarker Activity (AID 2283041); conditions: primary human bronchial epithelial cells; actives raise or lower the signal
In short: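 Using human lung primary bronchial epithelial cells, tPA was measured by ELISA 24 h after dosing; data fitted relative to DMSO.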

[12] = read-out: Interleukin-8 (IL8), CXCL8 (gene 3576); test: BSK_CASM3C_IL8: BioMAP Diversity Plus: CASM3C Assay for Interleukin-8 (IL8) Biomarker Activity (AID 2283042); conditions: primary human coronary artery smooth muscle cells; actives raise or lower the signal;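 note: IL-8 protein level quantified by ELISA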
[13] = read-out: Human Leukocyte Antigen - DR isotype (HLADR), HLA-DRA (gene 3122); test: BSK_CASM3C_HLADR: BioMAP Diversity Plus: CASM3C Assay for Human Leukocyte Antigen - DR isotype (HLADR) Biomarker Activity (AID 2283043); conditions: primary human coronary artery smooth muscle cells; actives raise or lower the signal;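 note: cell-surface HLA-DR protein level quantified by ELISA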
[14] = read-out: Macrophage colony-stimulating factor (MCSF), CSF1 (gene 1435); test: BSK_CASM3C_MCSF: BioMAP Diversity Plus: CASM3C Assay for Macrophage colony-stimulating factor (MCSF) Biomarker Activity (AID 2283044); conditions: primary human coronary artery smooth muscle cells; actives raise or lower the signal;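 note: M-CSF protein amount quantified by ELISA after 24 h exposure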
[15] = read-out: Low-density lipoprotein receptor (LDLR), LDLR (gene 3949); test: BSK_CASM3C_LDLR: BioMAP Diversity Plus: CASM3C Assay for Low-density lipoprotein receptor (LDLR) Biomarker Activity (AID 2283045); conditions: primary human coronary artery smooth muscle cells; actives raise or lower the signal;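 note: LDLR protein level on the cell surface quantified by ELISA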
[16] = read-out: Monocyte Chemoattractant Protein-1 (MCP1), CCL2 (gene 6347); test: BSK_CASM3C_MCP1: BioMAP Diversity Plus: CASM3C Assay for Monocyte Chemoattractant Protein-1 (MCP1) Biomarker Activity (AID 2283046); conditions: primary human coronary artery smooth muscle cells; actives raise or lower the signal;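 note: MCP-1 level quantified by ELISA 24 h after dosing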
[17] = BSK_CASM3C_Proliferation: Cell Proliferation Assessment in the BioMAP Diversity Plus: CASM3C Assay (AID 2283047); conditions: primary human coronary artery smooth muscle cells;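 note: sulforhodamine B total protein stain as relative cell number at 560 nm; sub-confluent cells exposed 48 h before staining; fitted both ways against DMSO so gain or loss of cell number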
[18] = read-out: Monokine induced gamma interferon (MIG), CXCL9 (gene 4283); test: BSK_CASM3C_MIG: BioMAP Diversity Plus: CASM3C Assay for Monokine induced gamma interferon (MIG) Biomarker Activity (AID 2283048); conditions: primary human coronary artery smooth muscle cells; actives raise or lower the signal;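 note: MIG protein level measured by ELISA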
[19] = read-out: serum amyloid A (SAA), SAA1 (gene 6288); test: BSK_CASM3C_SAA: BioMAP Diversity Plus: CASM3C Assay for serum amyloid A (SAA) Biomarker Activity (AID 2283049); conditions: primary human coronary artery smooth muscle cells; actives raise or lower the signal;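 note: SAA protein level quantified by ELISA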
[20] = BSK_CASM3C_SRB: Viability Assessment in the BioMAP Diversity Plus: CASM3C Assay (AID 2283050); conditions: primary human coronary artery smooth muscle cells;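 note: total protein by SRB staining as cytotoxicity measure in parallel cultures; cells exposed to compound for 24 h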

Measured: AC50

O=Cc1ccco1
inactive: [1] | [2] | [3] | [4] | [5] | [6] | [7] | [8] | [9] | [10] | [11] | [12] | [13] | [14] | [15] | [16] | [17] | [18] | [19] | [20]

C[N+](C)(C)CC1CO1 (stereo not given)
inactive: [1] | [2] | [3] | [4] | [5] | [6] | [7] | [8] | [9] | [10] | [11] | [12] | [13] | [14] | [15] | [16] | [17] | [18] | [19] | [20]

[Cl-].[Cl-].[Hg+2]
inactive: [1]
active: [2] 30.2 µM | [3] 29.7 µM | [4] 34.9 µM | [5] 36.5 µM | [6] 30.9 µM | [7] 30.9 µM | [8] 31.6 µM | [9] 31.5 µM | [10] 31.9 µM | [11] 31.8 µM | [12] 35.5 µM | [13] 25.4 µM | [14] 26.5 µM | [15] 34.8 µM | [16] 33.5 µM | [17] 29.3 µM | [18] 33.9 µM | [19] 30.6 µM | [20] 36.6 µM

Cc1cccc(N)c1N
active: [3] 13.6 µM | [14] 3.73 µM
inactive: [1] | [2] | [4] | [5] | [6] | [7] | [8] | [9] | [10] | [11] | [12] | [13] | [15] | [16] | [17] | [18] | [19] | [20]

CN(C)c1ccccc1
inactive: [1] | [2] | [3] | [4] | [5] | [6] | [7] | [8] | [9] | [10] | [11] | [12] | [13] | [14] | [15] | [16] | [17] | [18] | [19] | [20]

CO[C@@H]1[C@H](OC(=O)NC(=O)CCl)CC[C@]2(CO2)[C@H]1[C@@]1(C)O[C@@H]1CC=C(C)C
active: [2] 7.85 µM | [3] 6.62 µM | [4] 9.12 µM | [7] 6.98 µM | [9] 5.83 µM | [11] 7.73 µM | [13] 8.37 µM | [17] 1.99 µM
inactive: [1] | [5] | [6] | [8] | [10] | [12] | [14] | [15] | [16] | [18] | [19] | [20]

CC(C)(C)C(O)(CCc1ccc(Cl)cc1)Cn1cncn1 (stereo not given)
inactive: [1] | [2] | [3] | [4] | [5] | [6] | [7] | [8] | [9] | [10] | [11] | [12] | [13] | [14] | [15] | [16] | [17] | [18] | [19] | [20]
